Test results: PubChem BioAssay (NCI)
This is part of a sample that, as a whole, favours compounds with a hit. Of some 83,000 tested, about 20% had one in any assay.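 Values shown are percent growth following 48 h exposure of cells in 96-well plates to a single concentration of compound; below 10 was considered active.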 A number with no mark means an inactive call. Active and inactive are the calls of the source.

Key:
Experiment in all cases: NCI-60 one-dose screen, 48 h (100 = growth as untreated, 0 = no growth, -100 = all killed)
Settings in all cases: 10 µM unless noted
[1] = tested on: NCI-H23 lung
[2] = tested on: NCI-H226 lung
[3] = tested on: NCI-H322M lung
[4] = tested on: HOP-62 NSCLC
[5] = tested on: NCI-H460 lung
[6] = tested on: NCI-H522 lung
[7] = tested on: A549/ATCC NSCLC
[8] = tested on: 786-0 renal
[9] = tested on: COLO 205 colon
[10] = tested on: DU-145 prostate
[11] = tested on: K-562 leukemia
[12] = tested on: MALME-3M melanoma
[13] = tested on: MDA-MB-231 breast
[14] = tested on: RXF 393 renal
[15] = tested on: SF-268 CNS
[16] = tested on: SF-295 CNS
[17] = tested on: SF-539 CNS
[18] = tested on: UACC-257 melanoma
[19] = tested on: M14 melanoma

Row | SMILES | growth [1] | growth [2] | growth [3] [%] | growth [4] | growth [5] | growth [6] | growth [7] [%] | growth [8] | growth [9] | growth [10] | growth [11] | growth [12] | growth [13] [%] | growth [14] | growth [15] | growth [16] | growth [17] | growth [18] | growth [19]
1 | O=C1Nc2ccc(Cl)cc2/C1=C\c1c(-c2ccc(F)cc2)nc2ccccn12 | -20.1% (active) | -30.8% (active) | 43.6 | -10.3% (active) | 6.88% (active) | 11.4% | 23.7 | 24.6% | 45.7% | -19% (active) | -39.5% (active) | 16.6% | 45.9 | -13.4% (active) | 5.15% (active) | -41% (active) | -31.2% (active) | 75.6% | -9.52% (active)
2 | CCOC(=O)C1OC2(CCCC2)OC1C(=O)OCC (configuration not stated) | 103% | 97.1% | 94.3 | 103% | 116% | 90.5% | 102 | 100% | 111% | 125% | 112% | 107% | 95.7 | 104% | 114% | 126% | 114% | 97.7% | 105%
3 | CC(=O)Oc1c(Cl)c(Cl)c(Cl)c(Cl)c1Cl | 95.3% | 103% | 92.3 | 95.9% | 105% | 90.2% | 85.9 | 100% | 106% | 105% | 101% | 91.7% | 86.3 | 116% | 96.1% | 97.7% | 86.3% | 94.1% | 105%
4 | CC(C)c1nc2ccccc2n1CC(=O)N/N=C/c1cccc(O)c1 | 101% | 105% | 93.2 | 97.4% | 102% | 86.6% | 97.5 | 95.6% | 108% | 104% | 87% | 108% | 93.4 | 104% | 99.2% | 103% | 97.6% | 87.7% | 94.8%
5 | C#CCNc1nc(NCCNC(=O)CCl)nc(N(C)CCCCc2ccccc2)n1 | 84.7% | 71% | 96.4 | 94.3% | 107% | 25.4% | 119 | 97.5% | 91.2% | 101% | 95.1% | 60.3% | 90.7 | 93.5% | 94% | 99.4% | 106% | 113% | 78.5%
6 | CS(=O)(=O)c1ccc(C(=O)Nc2ccc(Cl)c(-c3ccccn3)c2)c(Cl)c1 | 27.3% | 16.5% | 52 | 36% | -46% (active) | 2.48% (active) | 26 | -41.2% (active) | 6.45% (active) | 24.7% | 13.8% | 42.4% | 30.2 | -52.9% (active) | 31.8% | 8.89% (active) | 19.6% | 32.6% | 26.8%
7 | Cc1ccc(OC2=C(C#N)C(=N)N3C(=NN2)Sc2c(C)ccc(C)c23)cc1 | 85.3% | 93.4% | 102 | 99.6% | 100% | 90.4% | 98.6 | 110% | 106% | 122% | 98% | 120% | 95.4 | 106% | 113% | 96.7% | 102% | 108% | 109%
8 | CC(C)c1ccc2c(c1)CCC1C2CCCC1(C)NCc1ccccc1 (configuration not stated) | 73% | 103% | 32.6 | 91% | 71.3% | 9.67% (active) | 83.7 | 64.7% | -35.8% (active) | 75% | 11.1% | -32.3% (active) | 39.8 | 51.7% | 79.2% | 96.7% | 90% | -31.2% (active) | -84.9% (active)
